Most compounds without a hit are left out; they make up all but 4.6% or so of the library.
TRHR enhancer: allosteric enhancers of human TRH receptor; P34981; TRHR cells, fluo-8 calcium fluorescence, EC20 TRH enhancement; enhancement, % at 2 µM; 360,000 compounds, 0.66% hits; AID 493056; in the data active means enhancement above about 30%; further: 0% is about no effect
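TRHR-expressing cells loaded with fluo-8 calcium dye were read kinetically (ex 480/em 530) during compound addition, then stimulated with an EC20 of TRH (10 nM final). Enhancement of the Gq-mediated intracellular calcium response was scored.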
D1 ag: agonists of human D1 dopamine receptor | P21728 | HEK293 T-REx D1 cells, calcium flux, agonist mode | activation, % at 2 µM | 360,000 compounds, 1% hits; further: 0% is about no effect
Target sequence (P21728 whole entry, looked up): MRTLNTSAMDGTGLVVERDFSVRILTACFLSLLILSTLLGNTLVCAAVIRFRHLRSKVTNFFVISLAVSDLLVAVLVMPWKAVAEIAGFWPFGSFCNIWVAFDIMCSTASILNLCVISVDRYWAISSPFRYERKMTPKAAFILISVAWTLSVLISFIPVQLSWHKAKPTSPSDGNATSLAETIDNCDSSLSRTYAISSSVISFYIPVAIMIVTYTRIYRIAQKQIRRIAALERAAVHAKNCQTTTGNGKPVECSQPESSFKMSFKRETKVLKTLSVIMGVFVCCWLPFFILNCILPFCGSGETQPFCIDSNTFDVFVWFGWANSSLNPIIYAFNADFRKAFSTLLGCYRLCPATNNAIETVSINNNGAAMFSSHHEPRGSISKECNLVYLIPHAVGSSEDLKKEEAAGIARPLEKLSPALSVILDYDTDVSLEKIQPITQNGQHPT
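Agonism was scored from calcium flux recorded over 180 s (1 read/s) after pintool compound addition, following a 10-cycle baseline. Cells were inducible force-coupled HEK293 TREx D1, plated overnight at 30 C and loaded with no-wash calcium dye.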
D1 antag: human D1 dopamine receptor antagonism; HEK293 TREx D1 cells, calcium flux, dopamine EC80; active compounds read low; activity change, negative = inhibition, % at 10 µM; 360,000 compounds, 3.2% hits; AID 504652; in the data active means activity change below about -30%; further: on the % scale 0 is the no-effect control and ±100 the full control effect
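Cells carrying a force-coupled, tetracycline-inducible human D1 receptor report calcium flux. Each well gets a 10 s baseline, compound with 180 s monitoring, then an EC80 dopamine stimulus with a second 180 s kinetic read.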
TRHR ag: TRH receptor (human) agonism; AID 493084; P34981; 360,000 compounds, 0.18% hits; TRHR cells, calcium flux fluo-8, FDSS agonist mode; activation, % at 2 µM; further: 0% is about no effect
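TRHR-expressing cells loaded with fluo-8 calcium dye; 23 nL library compound pin-transferred, kinetic FDSS fluorescence (Ex 480/Em 530) recorded about 180 s for agonist-induced calcium release, before a 10 nM TRH EC20 addition for potentiator mode.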
D1 potentiator: enhances dopamine response at the human D1 receptor. HEK293 TREx D1 cells, calcium flux, dopamine EC20 potentiation. potentiation, % at 10 µM. 360,000 compounds, 0.036% hits; in the data active means potentiation above about 30%; further: 0% is about no effect
The depositor's hits bear a star; / = not tested or not shown. Unless noted, no stated cut-off is given here; in the data, active means activation above about 30%; inactive means the rest.

SMILES | TRHR enhancer | D1 ag | D1 antag | TRHR ag | D1 potentiator
Cc1ccc(OCC(=O)N(Cc2ccc(N(C)C)cc2)CC2CCCO2)cc1C (stereo unspecified) | -5.9 | 0.9 | 6.9 | -1.4 | 0.1
CCOc1ccc(N(CC)S(=O)(=O)N2CCCC(C(=O)NCc3ccccc3Cl)C2)cc1 (stereo unspecified) | -5.9 | 9.4 | -0.9 | 0.5 | -5.8
CC(NC(=O)c1cccc(Nc2nc3ccccc3n3nnnc23)c1)c1ccccc1 (stereo unspecified) | 5.4 | 2.6 | -10.2 | -0.9 | 2.0
CCNC(=O)C1CCCN1S(=O)(=O)c1ccc2ccccc2c1 (stereo unspecified) | -0.9 | 0.3 | -6.1 | -0.7 | -4.8
COc1ccc(-c2nn(CCC#N)cc2C(=O)Nc2cccc(C(=O)O)c2)cc1OC | 9.0 | 1.7 | -36.4* | 0.5 | -5.2
COc1cc(/C=N/NC(=O)c2sc3ccccc3c2Cl)ccc1OC(=O)c1ccc([N+](=O)[O-])cc1 | -1.8 | 1.3 | -37.7* | 0.6 | -5.3
c1cncc(-c2nn[nH]n2)c1 | 40.3* | 2.7 | -1.1 | 0.4 | 6.4
CCc1ccccc1NC(=O)c1nnn(Cc2ccc(Cl)cc2)c1N | 13.5 | 56.0* | -2.4 | 7.9 | -0.8
O=S(=O)(NCc1ccccc1Cl)c1ccc(-n2cccn2)cc1 | -4.9 | 8.6 | -30.7* | -0.5 | -2.8
O=S(=O)(c1ccccc1Oc1ccc(Cl)cc1Cl)N1CCCCC1 | -3.6 | 4.9 | -47.1* | -0.8 | -1.1
COc1ccc(CCNC(=O)c2cc(-c3ccc(C)cc3)nc3n[nH]c(-c4ccccc4)c23)cc1OC | 47.8* | 2.8 | 8.9 | 0.3 | 1.1
O=C(O)CC1Sc2ccccc2NC1=O (stereo unspecified) | 1.6 | 1.7 | -14.9 | 0.1 | 3.5
COc1ccc(OC)c(CNC(=O)C2CCN(S(=O)(=O)c3cn(C)cn3)CC2)c1 | 1.2 | -0.5 | -3.6 | -1.8 | 0.6
CSCCC(NC(=O)C1CCCCC1)C(=O)Nc1ccc(F)c(Cl)c1 (stereo unspecified) | -0.5 | 1.0 | -4.0 | 0.0 | -0.2
N#Cc1ccc(OCC(=O)NCC(c2cccs2)N2CCOCC2)cc1 (stereo unspecified) | 9.9 | 4.6 | 9.1 | 0.1 | 12.4
COc1ccccc1N1CCN(C(=O)Cn2ncc3c(=O)oc4ccc(C)cc4c32)CC1 | -7.7 | -0.3 | -3.6 | -0.2 | -1.0
CN1CCN(c2ccc(NC(=O)CSc3nnnn3-c3ccccc3F)cc2)CC1 | -4.4 | 4.0 | -45.6* | 0.1 | -13.6
Cc1cccc(N2CCN(C(=O)C3CCCN(S(=O)(=O)c4cccc5nsnc45)C3)CC2)c1C (stereo unspecified) | 1.1 | -0.2 | -2.8 | -0.4 | -0.1
Cc1ccc(NC(=O)COc2ccc(CCO)cc2-n2nc3ccccc3n2)cc1C | -2.8 | 4.9 | -71.7* | 0.6 | -8.8
CC1SC(=NC(=O)C(C)N2C(=O)c3ccccc3C2=O)NC1=O (stereo unspecified) | -5.1 | -0.5 | -34.1* | 0.1 | -4.2
Cc1noc(C)c1CSCC(=O)Nc1nc(-c2ccc(F)c(F)c2)cs1 | -8.7 | 16.0 | -43.0* | 0.4 | -10.9
CN1CCN(C(=O)c2ccc(COc3ccc(Cl)cc3Cl)cc2)CC1 | 3.5 | 25.9 | -54.5* | 3.3 | -8.9
O=C(COC(=O)c1ccco1)Nc1nc2ccc([N+](=O)[O-])cc2s1 | -6.7 | 9.2 | -51.6* | -0.2 | -13.4
CCc1cc(C(=O)Cc2cnn(-c3ccccc3)c2)c(O)cc1O | 1.3 | 38.1* | 0.0 | -0.3 | -6.6
Cc1ccc2oc(-c3ccc(C)c(NC(=O)C(C)(C)Oc4ccc(Cl)cc4)c3)nc2c1 | 2.4 | -1.4 | -3.0 | 0.8 | -3.6
SMILES | TRHR enhancer | D1 ag | D1 antag | TRHR ag | D1 potentiator
Cc1cc(O)c(CN2CCN(c3ccc(F)cc3)CC2)c2oc(=O)cc(C)c12 | -4.7 | -1.0 | 10.1 | 0.4 | 4.5
CSC1=NCCN1C(=O)Cc1ccc(F)cc1 | 4.2 | 1.0 | 14.4 | 0.1 | /
Nc1nc2ccccc2n1CCOc1ccc(Cl)cc1 | 9.1 | 11.3 | -4.3 | 0.7 | -14.7
N#C/C(=C\c1c[nH]c2ccccc12)C(N)=O | 6.0 | 1.0 | 11.7 | -1.2 | -2.9
CCc1ccccc1N(C)S(=O)(=O)c1ccc2[nH]cc(C(=O)NCCOC)c(=O)c2c1 | -2.1 | 2.8 | -7.8 | 0.1 | 1.5
Nc1ccc(Sc2cnn(-c3ccccc3)c(=O)c2Cl)cc1 | 36.5* | 3.7 | -13.4 | -2.2 | -2.1
